The record followed here is PubChem BioAssay.

In this experiment the target is Follistatin (Homo sapiens) (UniProt P19883). As to the kind of experiment: follistatin binders on small-molecule microarrays, primary screen, biochemical, small-molecule microarray, 635/667 nm fluorescence (AID 1132). The note with it: FST binding, 635 nm fluorescence, higher = more signal.
Chain of Follistatin (Homo sapiens) (P19883 whole entry, looked up): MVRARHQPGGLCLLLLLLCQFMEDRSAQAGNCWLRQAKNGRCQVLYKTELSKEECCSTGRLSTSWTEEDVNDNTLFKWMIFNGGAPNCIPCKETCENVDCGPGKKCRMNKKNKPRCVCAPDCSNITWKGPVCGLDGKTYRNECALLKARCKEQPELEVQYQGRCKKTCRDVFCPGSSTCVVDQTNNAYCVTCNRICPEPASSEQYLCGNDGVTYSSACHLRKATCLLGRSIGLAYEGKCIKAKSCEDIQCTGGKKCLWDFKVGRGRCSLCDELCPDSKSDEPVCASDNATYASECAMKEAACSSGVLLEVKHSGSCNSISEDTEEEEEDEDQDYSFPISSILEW
For `Cc1ccc(S[C@]2(C(=O)NCC(F)(F)F)CC(=O)N(Cc3ccccc3)[C@@H]2c2ccc(CO)cc2)cc1`, the composite z-score was -0.739.
The compound `O=C1O[C@@H](c2ccccc2)[C@@H](c2ccccc2)N2[C@@H](c3ccccc3OCCO)[C@]3(C(=O)Nc4ccccc43)[C@@H](C(=O)NC[C@H](O)c3ccccc3)[C@H]12` showed a composite z-score of -0.185.
Regarding `COc1ccc([Si](C)(C)[C@@H]2[C@@H](CC(=O)N3CCC[C@H]3CO)O[C@]3(C(=O)N(Cc4ccc(N5C(=O)c6cccc7cccc5c67)cc4)c4ccccc43)[C@H]2C)cc1`, the composite z-score came to 1.1.
The result for `O=C1NC(=O)C2C1C=CC(C(O)c1ccc(Br)cc1)N2Nc1ccccn1` (stereo not given) reads 0.426; that for `O=C1C2C=CC(C(O)c3cc(C(F)(F)F)cc(C(F)(F)F)c3)N(Nc3ccc([N+](=O)[O-])cc3)C2C(=O)N1c1ccccc1` (stereo not given), 1.05.
Compound `O=C1O[C@@H](c2ccccc2)[C@@H](c2ccccc2)N2[C@@H](c3ccccc3OCCO)[C@]3(C(=O)Nc4ccc(C#CCCO)cc43)[C@@H](C(=O)Nc3nc4ccccc4s3)[C@H]12` came in with a composite z-score of 1.33.
The same measure for `COc1ccccc1CN1C(=O)c2ccccc2[C@](Cc2ccccc2I)(C(=O)NC(C)C)[C@@H]1c1ccc(CO)cc1`: 1.14; for `COC(=O)C(CC#Cc1ccc2c(c1)[C@]1(C(=O)N2)[C@H](C(=O)O)[C@H]2C(=O)O[C@H](c3ccccc3)[C@H](c3ccccc3)N2[C@@H]1c1ccccc1OCCO)C(=O)OC`: 1.18; for `CC(C)NC(=O)[C@@]1(C)c2ccccc2C(=O)N(C(C)C)[C@H]1c1ccc(CO)cc1`: -0.75.
Consider `NCCCCCCNC(=O)[C@@H]1C[C@@H]2C(=O)N3CCC[C@H]3C(=O)N2[C@@H]1c1ccc(O)cc1`, for which the composite z-score came out at 1.41.
